miR-122 inh – miR-122 suppressors via Renilla sensor increase, primary screen, cell-based, Huh7 psiCHECK-miR122, Renilla luciferase, single point | 48 h | activation, % at 12.5 µM | 340,000 compounds, 0.14% hits;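 active = mean activation of 30% or more, with every replicate also reaching 30%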;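 note: higher luciferase signal means stronger suppression of miR-122 activity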
Numbers stand for hits; 0 = inactive. Shown is part of a subset that was picked to be rich in hits.

SMILES	miR-122 inh
COc1ccc(-c2cnc3c(c2)C(=O)N([C@@H](C)CO)C[C@@H](C)[C@@H](CN(C)Cc2ccccn2)O3)cc1	0
CO[C@@H]1CN(C)C(=O)c2cc(NC(=O)Nc3ccccc3)ccc2OC[C@H](C)NC[C@H]1C	0
CCC(=O)Nc1ccc2c(c1)OC[C@H](C)N(CCC(F)(F)F)C[C@H](C)[C@H](OC)CN(C)C2=O	0
C[C@H]1CN([C@@H](C)CO)S(=O)(=O)c2ccc(C#Cc3cccnc3)cc2O[C@H]1CN(C)CC1CCOCC1	0
CCC(=O)N1C[C@H](C)[C@@H](OC)CN(C)C(=O)c2ccc(NS(C)(=O)=O)cc2OC[C@H]1C	0
C[C@@H]1CN([C@@H](C)CO)C(=O)c2cc(NC(=O)CCC(F)(F)F)ccc2O[C@@H]1CN(C)C(=O)Nc1ccc2c(c1)OCO2	0
C[C@H]1CN([C@@H](C)CO)C(=O)c2cc(C#CCc3ccccc3)cnc2O[C@H]1CN(C)CC1CCOCC1	0
COc1cccc(-c2cnc3c(c2)C(=O)N([C@H](C)CO)C[C@@H](C)[C@H](CN(C)Cc2cccnc2)O3)c1	0
Cc1ccsc1/C=N/n1c(-c2ccco2)n[nH]c1=S	39.5
C[C@@H]1CN([C@H](C)CO)C(=O)c2cc(C3=CCCCC3)cnc2O[C@@H]1CN(C)C(=O)c1ccc(F)cc1	0
CNC(=O)C[C@@H]1CC[C@@H]2[C@H](COc3ccc(NC(=O)Nc4cccc(C)c4)cc3C(=O)N2C)O1	47
S=C(NCCc1ccccc1)Nc1ccc(Cl)cc1Cl	0
COc1cccc(-c2cnc3c(c2)C(=O)N([C@H](C)CO)C[C@H](C)[C@H](CN(C)S(=O)(=O)c2ccc(C)cc2)O3)c1	0
CCc1ccccc1NC(=O)CN(C)C(=O)Cn1ncc(Cl)c(Cl)c1=O	63
C[C@@H]1CN([C@H](C)CO)S(=O)(=O)c2ccc(C#Cc3cccc(F)c3)cc2O[C@H]1CN(C)C(=O)CN1CCOCC1	0
COc1ccc(NC(=O)CN(C)C(=O)/C=C/c2ccc(OCc3ccccc3)cc2)cc1	42.9
C[C@@H]1CN([C@H](C)CO)C(=O)c2cccc(NC(=O)c3ccc(-c4nccs4)cc3)c2O[C@@H]1CN(C)Cc1ccc(C(=O)Nc2ccccc2N)cc1	0
COc1ccc(C#Cc2cnc3c(c2)C(=O)N([C@H](C)CO)C[C@H](C)[C@H](CN(C)CC2CCCC2)O3)cc1	0
O=C(NC[C@@H]1[C@H](c2ccccc2)[C@@H](CO)N1C(=O)C1CC1)NC1CCCC1	0
Cc1noc(C)c1NC(=O)N(C)C[C@@H]1Oc2cc(C#CCC(C)C)ccc2S(=O)(=O)N([C@H](C)CO)C[C@H]1C	0
C[C@@H]1CN([C@@H](C)CO)C(=O)c2cc(NC(=O)NC3CCCCC3)ccc2O[C@@H]1CN(C)C(=O)Nc1ccc2c(c1)OCO2	32.4
COc1ccc(NS(=O)(=O)c2ccc(N3CCOCC3)c(NC(=O)c3ccc(F)cc3)c2)cc1	0
Cc1ccc(S(=O)(=O)N(C)C[C@H]2Oc3ncc(C#CCC(C)C)cc3C(=O)N([C@H](C)CO)C[C@@H]2C)cc1	0
COCC(=O)Nc1ccc2c(c1)C(=O)N(C)C[C@H](OC)[C@H](C)CN(C(=O)COC)[C@H](C)CO2	0
C[C@@H](O)C#Cc1cnc2c(c1)C(=O)N([C@@H](C)CO)C[C@H](C)[C@H](CN(C)C(=O)CN(C)C)O2	0
SMILES	miR-122 inh
C[C@@H]1CN([C@@H](C)CO)S(=O)(=O)c2ccc(C#CCC3CCCC3)cc2O[C@@H]1CN(C)C(=O)CC1CC1	0
COCC#Cc1cnc2c(c1)C(=O)N([C@@H](C)CO)C[C@H](C)[C@@H](CN(C)C(=O)Nc1ccc(OC)cc1)O2	0
C/C=C/c1cnc2c(c1)C(=O)N([C@H](C)CO)C[C@H](C)[C@@H](CN(C)C(=O)c1cccnc1)O2	0
C[C@@H]1CN([C@@H](C)CO)C(=O)c2cc(NC(=O)Nc3cccc4ccccc34)ccc2O[C@@H](C)CCCCO[C@@H]1CN(C)CC1CCCCC1	33.6
C[C@@H]1CN([C@@H](C)CO)C(=O)Cc2cc(NC(=O)C3CCCCC3)ccc2O[C@H]1CN(C)Cc1ccncc1	0
COc1ccc(C#Cc2ccc3c(c2)O[C@@H](CN(C)C)[C@@H](C)CN([C@H](C)CO)S3(=O)=O)cc1	0
COc1ccccc1-c1ccc2c(c1)O[C@H](CN(C)C(C)=O)[C@@H](C)CN([C@H](C)CO)S2(=O)=O	0
CCCC(=O)Nc1ccc2c(c1)C(=O)N(C)C[C@@H](OC)[C@@H](C)CN(CCC)[C@H](C)CO2	0
C[C@@H]1CN([C@@H](C)CO)C(=O)c2cc(Br)cnc2O[C@H]1CN(C)Cc1cccc(F)c1	0
C[C@H](CO)N1C[C@H](C)[C@@H](CN(C)C(=O)Nc2ccccc2)Oc2ccc(NC(=O)Cc3ccccc3)cc2CC1=O	0
C[C@H]1CN([C@@H](C)CO)C(=O)Cc2cc(NC(=O)Nc3ccc(C(F)(F)F)cc3)ccc2O[C@H]1CN(C)S(=O)(=O)c1ccc(F)cc1	0
Cc1ccc(-c2nc(C(Cl)Cl)c3ccccc3n2)cc1	61
NCC12CC3CC(C1)CC(c1ccc(Br)cc1)(C3)C2	34
CC(C)C#Cc1ccc2c(c1)O[C@@H](CN(C)C(=O)CC1CC1)[C@@H](C)CN([C@H](C)CO)S2(=O)=O	0
C[C@@H]1CN([C@H](C)CO)C(=O)c2cc(-c3ccc(F)cc3)cnc2O[C@@H]1CN(C)C(=O)c1ccccn1	0
C[C@@H]1CN([C@H](C)CO)S(=O)(=O)c2ccc(/C=C/c3ccccc3)cc2O[C@@H]1CN(C)Cc1cccnc1	0
NC(=O)c1cn(-c2ccccc2)nc1-c1cc2ccccc2oc1=O	77
